# Reference: ChEMBL document CHEMBL3988442, “University of Dundee, Small-Polar-MMV Screening Library” (2021)
# For some of these results: Potency and affinity values are given separately.
# Assays:
# Parameters in all cases: scale not given: direction of the effect not stated beside the values
# [1] = biological target: Protein translocase subunit SecA (Escherichia coli (strain K12)) (UniProt P10408); assay: Assay to Identify E. coli SecA ATPase Inhibitors; format: functional; settings: 30 µM
# [2] = biological target: T1, Ubiquitin-activating enzyme e1, putative (Leishmania donovani (strain BPK282A1)) (UniProt E9BSI1); assay: Leishmania donovani Ubiquitin Activating Enzyme (LdE1); format: functional; settings: 30 µM
# T1 sequence (whole entry): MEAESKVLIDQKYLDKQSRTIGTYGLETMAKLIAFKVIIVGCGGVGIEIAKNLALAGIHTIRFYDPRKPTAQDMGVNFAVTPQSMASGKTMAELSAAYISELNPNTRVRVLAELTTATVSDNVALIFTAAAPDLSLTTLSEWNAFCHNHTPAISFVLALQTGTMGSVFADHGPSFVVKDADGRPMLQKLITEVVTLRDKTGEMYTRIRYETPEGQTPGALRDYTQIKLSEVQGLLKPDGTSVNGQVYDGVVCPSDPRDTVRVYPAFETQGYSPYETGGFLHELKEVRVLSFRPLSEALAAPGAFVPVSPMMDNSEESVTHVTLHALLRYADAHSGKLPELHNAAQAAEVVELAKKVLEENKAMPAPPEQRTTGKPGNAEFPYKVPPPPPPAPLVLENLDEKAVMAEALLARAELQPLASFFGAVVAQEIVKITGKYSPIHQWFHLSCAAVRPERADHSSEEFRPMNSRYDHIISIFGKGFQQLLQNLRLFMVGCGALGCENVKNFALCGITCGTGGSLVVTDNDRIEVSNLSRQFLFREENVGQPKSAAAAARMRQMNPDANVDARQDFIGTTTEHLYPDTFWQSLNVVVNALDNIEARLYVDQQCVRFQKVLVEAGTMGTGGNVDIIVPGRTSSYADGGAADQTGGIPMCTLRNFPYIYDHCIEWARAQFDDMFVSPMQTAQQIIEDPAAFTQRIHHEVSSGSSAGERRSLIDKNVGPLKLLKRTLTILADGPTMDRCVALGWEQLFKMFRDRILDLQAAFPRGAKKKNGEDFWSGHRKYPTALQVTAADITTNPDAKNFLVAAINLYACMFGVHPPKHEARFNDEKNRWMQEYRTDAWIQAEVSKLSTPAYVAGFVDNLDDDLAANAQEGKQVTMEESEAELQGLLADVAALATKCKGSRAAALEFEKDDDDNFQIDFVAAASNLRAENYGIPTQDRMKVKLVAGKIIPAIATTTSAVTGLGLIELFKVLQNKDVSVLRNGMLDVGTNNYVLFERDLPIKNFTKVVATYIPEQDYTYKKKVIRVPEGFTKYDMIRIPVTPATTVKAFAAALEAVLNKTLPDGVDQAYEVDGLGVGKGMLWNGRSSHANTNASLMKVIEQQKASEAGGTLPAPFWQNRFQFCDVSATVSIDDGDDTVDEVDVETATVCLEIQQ
# [3] = biological target: AMP-activated protein kinase, AMPK (Homo sapiens) (UniProt P54646+O43741+P54619+Q9UGJ0+Q9Y478+Q13131+Q9UGI9); assay: AMP-dependent Kinase enzyme assay. An in vitro enzyme assay that detects ADP turnover that is directly proportional to AMPK activity. This uses naive AMPK that is activated during the assay with MK-8722; format: functional; settings: 30 µM
# [4] = biological target: Sialic acid-binding Ig-like lectin 9 (Homo sapiens) (UniProt Q9Y336); assay: Hs-Siglec9 ALPHAscreen SOP 20170721; settings: 10 µM
# Chain of Sialic acid-binding Ig-like lectin 9 (Homo sapiens) (Q9Y336 whole entry): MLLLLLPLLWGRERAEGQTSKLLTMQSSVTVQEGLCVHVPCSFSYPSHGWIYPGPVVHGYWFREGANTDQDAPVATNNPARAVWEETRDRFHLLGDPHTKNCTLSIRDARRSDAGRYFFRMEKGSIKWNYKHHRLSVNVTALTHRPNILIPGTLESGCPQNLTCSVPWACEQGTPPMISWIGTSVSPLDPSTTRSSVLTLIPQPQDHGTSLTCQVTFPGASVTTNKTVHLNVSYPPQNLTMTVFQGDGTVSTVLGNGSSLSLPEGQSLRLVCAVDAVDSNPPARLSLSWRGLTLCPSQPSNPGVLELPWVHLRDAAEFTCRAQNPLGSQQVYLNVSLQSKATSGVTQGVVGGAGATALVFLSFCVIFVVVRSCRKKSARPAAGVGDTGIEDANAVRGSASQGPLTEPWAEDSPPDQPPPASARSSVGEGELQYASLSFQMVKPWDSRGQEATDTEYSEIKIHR
# Trypanosoma cruzi = assay: Trypanosoma cruzi phosphomannomutase and mannose-1-phosphate guanylyltransferase assay; format: functional; settings: 10 µM
# [5] = biological target: T2, Arginase-2, mitochondrial (Homo sapiens) (UniProt P78540); assay: in vitro enzyme assay to detect the production of urea directly proportional to the activity of Arginase II; format: functional; settings: 33.3 µM; also: in the data most compounds retested in dose-response had high values
# T2 sequence (whole entry): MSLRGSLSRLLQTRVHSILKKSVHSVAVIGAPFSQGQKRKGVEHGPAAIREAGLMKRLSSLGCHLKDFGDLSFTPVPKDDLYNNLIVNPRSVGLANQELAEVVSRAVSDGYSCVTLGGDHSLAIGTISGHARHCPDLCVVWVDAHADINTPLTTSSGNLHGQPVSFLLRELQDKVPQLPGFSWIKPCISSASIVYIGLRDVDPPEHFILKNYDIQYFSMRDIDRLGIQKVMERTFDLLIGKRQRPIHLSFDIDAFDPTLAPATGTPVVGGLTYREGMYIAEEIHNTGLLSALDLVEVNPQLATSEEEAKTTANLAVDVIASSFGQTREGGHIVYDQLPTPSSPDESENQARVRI
# [6] = biological target: T3, Proteasome subunit beta (Trypanosoma cruzi) (UniProt O96673); assay: Trypanosoma cruzi proteasome chymotrypsin-like activity (TcProtChymo) assay.; also: in the data most compounds retested in dose-response had high values; format: functional; settings: 9.37 µM
# T3 sequence (whole entry): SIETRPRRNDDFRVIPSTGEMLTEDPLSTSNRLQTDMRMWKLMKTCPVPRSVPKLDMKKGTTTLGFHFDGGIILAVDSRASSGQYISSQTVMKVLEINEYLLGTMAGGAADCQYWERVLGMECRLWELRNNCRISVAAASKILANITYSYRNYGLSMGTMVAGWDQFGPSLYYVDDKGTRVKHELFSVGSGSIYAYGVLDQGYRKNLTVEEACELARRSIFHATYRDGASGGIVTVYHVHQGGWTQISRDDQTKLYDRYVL
# Homo sapiens = species: Homo sapiens; assay: To identify inhibition of the IFN signalling (Jak-Stat) pathway via expression of an eGFP reporter gene under the control of an IFN-stimulated response element (ISRE) containing MxA promoter.; format: functional; settings: 30 µM
# [7] = biological target: T4, Tyrosyl-tRNA synthetase, putative (Trypanosoma cruzi (strain CL Brener)) (UniProt Q4DSP6); assay: Trypanosoma cruzi tyrosyl tRNA synthetase (TcYRS) _High Tyrosine SOP; format: functional; settings: 30 µM; also: in the data most compounds retested in dose-response had high values
# T4 sequence (whole entry): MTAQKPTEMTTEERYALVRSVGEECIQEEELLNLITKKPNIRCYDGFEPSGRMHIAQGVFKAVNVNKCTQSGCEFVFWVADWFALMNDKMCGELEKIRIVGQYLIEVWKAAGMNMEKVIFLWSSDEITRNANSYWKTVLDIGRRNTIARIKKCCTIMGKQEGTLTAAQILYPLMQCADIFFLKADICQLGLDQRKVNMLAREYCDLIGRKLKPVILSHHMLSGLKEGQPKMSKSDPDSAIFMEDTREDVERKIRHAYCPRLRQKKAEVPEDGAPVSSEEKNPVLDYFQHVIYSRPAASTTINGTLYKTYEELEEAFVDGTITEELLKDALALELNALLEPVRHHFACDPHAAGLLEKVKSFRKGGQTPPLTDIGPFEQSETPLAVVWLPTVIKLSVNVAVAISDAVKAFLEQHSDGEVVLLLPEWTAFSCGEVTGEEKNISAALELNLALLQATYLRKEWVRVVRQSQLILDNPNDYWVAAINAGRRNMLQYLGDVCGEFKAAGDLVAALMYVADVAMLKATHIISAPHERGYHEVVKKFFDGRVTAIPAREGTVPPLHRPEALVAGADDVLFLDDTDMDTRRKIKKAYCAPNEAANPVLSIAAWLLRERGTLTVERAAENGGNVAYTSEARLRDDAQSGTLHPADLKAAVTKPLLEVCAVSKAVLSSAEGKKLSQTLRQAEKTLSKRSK
# [8] = biological target: T4, Tyrosyl-tRNA synthetase, putative (Trypanosoma cruzi (strain CL Brener)); assay: Trypanosoma cruzi tyrosyl tRNA synthetase (TcYRS) SOP; format: functional; settings: 30 µM
# [9] = biological target: Chromo domain-containing protein 1 (Saccharomyces cerevisiae (strain ATCC 204508 / S288c) (Baker's yeast)) (UniProt P32657); assay: ScCHD-1 Enzyme Inhibition Assay; format: functional; settings: 30 µM; also: in the data most compounds retested in dose-response had high values
# Chain of Chromo domain-containing protein 1 (Saccharomyces cerevisiae (strain ATCC 204508 / S288c) (Baker's yeast)) (P32657 whole entry, the tested form may be a part): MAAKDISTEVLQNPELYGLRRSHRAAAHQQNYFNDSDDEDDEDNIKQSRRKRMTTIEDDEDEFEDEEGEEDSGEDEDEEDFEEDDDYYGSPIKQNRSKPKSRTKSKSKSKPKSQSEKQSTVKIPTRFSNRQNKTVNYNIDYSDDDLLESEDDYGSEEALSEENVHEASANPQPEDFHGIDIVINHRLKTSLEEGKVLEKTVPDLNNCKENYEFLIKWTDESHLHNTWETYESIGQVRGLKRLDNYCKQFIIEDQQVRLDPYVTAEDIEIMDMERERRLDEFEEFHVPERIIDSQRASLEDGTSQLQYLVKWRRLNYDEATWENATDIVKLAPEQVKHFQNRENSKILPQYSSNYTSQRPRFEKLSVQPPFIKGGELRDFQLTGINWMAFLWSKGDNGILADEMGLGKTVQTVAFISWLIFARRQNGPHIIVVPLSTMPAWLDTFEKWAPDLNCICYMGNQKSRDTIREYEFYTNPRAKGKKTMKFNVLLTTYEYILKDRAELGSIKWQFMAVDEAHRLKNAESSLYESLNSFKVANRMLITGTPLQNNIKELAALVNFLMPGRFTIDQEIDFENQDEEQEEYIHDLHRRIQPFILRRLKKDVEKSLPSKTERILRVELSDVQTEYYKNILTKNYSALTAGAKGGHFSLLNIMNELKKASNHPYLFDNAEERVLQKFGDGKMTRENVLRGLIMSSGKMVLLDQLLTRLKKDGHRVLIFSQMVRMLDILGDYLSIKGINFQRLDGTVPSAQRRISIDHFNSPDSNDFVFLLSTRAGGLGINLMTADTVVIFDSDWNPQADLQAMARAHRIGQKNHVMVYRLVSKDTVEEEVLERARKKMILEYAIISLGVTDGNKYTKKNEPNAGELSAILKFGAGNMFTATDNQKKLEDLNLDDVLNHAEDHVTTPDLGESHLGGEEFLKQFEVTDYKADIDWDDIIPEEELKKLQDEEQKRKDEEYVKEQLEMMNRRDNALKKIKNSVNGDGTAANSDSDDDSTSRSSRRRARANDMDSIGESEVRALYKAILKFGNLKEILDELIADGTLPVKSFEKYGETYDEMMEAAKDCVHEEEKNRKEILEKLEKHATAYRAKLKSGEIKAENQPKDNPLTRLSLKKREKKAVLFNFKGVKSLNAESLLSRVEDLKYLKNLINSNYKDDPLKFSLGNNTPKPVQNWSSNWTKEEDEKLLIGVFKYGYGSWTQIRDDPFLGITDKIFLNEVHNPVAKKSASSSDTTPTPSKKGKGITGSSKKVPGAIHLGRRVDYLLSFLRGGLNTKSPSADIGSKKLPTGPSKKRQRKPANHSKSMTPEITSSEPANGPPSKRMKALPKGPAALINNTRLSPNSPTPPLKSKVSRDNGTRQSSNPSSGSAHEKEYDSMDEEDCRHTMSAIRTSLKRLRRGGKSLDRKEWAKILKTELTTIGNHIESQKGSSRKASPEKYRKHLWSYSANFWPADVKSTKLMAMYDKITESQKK
# Chain of Protein translocase subunit SecA (Escherichia coli (strain K12)) (P10408 whole entry): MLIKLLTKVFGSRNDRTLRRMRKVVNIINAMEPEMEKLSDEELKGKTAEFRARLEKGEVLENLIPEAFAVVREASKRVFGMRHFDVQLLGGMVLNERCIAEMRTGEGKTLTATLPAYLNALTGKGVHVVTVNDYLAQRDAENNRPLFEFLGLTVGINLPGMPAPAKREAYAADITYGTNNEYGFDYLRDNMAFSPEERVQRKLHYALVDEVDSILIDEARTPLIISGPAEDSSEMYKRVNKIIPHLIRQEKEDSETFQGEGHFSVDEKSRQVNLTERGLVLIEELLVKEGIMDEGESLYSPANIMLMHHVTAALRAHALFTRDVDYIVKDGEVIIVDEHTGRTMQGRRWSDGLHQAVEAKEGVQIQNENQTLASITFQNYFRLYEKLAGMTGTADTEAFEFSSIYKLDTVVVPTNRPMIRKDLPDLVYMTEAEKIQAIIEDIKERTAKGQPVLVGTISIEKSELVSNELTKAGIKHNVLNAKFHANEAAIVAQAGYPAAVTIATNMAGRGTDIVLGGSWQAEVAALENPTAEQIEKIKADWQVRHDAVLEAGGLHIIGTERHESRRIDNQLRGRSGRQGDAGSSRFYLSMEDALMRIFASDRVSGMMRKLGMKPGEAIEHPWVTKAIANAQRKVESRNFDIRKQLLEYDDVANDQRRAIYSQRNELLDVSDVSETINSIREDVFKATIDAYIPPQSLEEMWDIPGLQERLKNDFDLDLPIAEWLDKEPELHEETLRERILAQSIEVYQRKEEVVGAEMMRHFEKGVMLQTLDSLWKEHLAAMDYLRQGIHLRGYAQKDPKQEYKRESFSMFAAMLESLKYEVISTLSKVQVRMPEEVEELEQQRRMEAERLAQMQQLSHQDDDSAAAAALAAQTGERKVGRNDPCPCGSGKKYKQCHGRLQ
SMILES,Percent Effect [1] [%],Percent Effect [2] [%],Percent Effect [3] [%],Percent Effect [4] [%],Percent Effect (Trypanosoma cruzi) [%],Percent Effect [5] [%],Percent Effect [6] [%],Percent Effect (Homo sapiens) [%],Percent Effect [7] [%],Percent Effect [8] [%],Percent Effect [9] [%]
CC(C)S(=O)(=O)c1nnc(CCNC(=O)OC(C)(C)C)o1,-7.35,4,2.34,-6.84,-5.3,-9.33,14.1,17.5,3.17,2.56,-8.11
Cc1nccn1-c1nccnc1C1CCN(Cc2ccc(F)cc2)CC1,-2.09,21.3,4.62,-5.84,5.91,-2.56,15.2,7.46,4.25,16.7,-4.22
Cc1cc(C)n(CC2CCCN2C(=O)c2cnn(C)c2C2CC2)n1 (configuration not stated),-0.918,2.7,11.2,10.3,0.65,-0.554,0.718,9.84,2.97,1.22,10.5
Cc1cccc(N2CCN(CCNC(=O)C(C)n3cncn3)CC2)c1 (configuration not stated),-4.94,28.9,-8.42,-3.17,3.83,-3.96,15,9.51,7.39,23.5,-10.7
Cc1ncccc1Oc1nccnc1C1CCN(C(C)C)CC1,-6.52,6.76,1.33,5.77,0.593,-2.09,2.65,-0.668,-31.2,9.09,-19.2
CNc1nc2c(s1)C(c1c(Cl)cccc1Cl)CC(=O)N2 (configuration not stated),2.52,5.26,-467,4.3,0.682,0,17,4.23,-10.6,-10.4,-2.54
COCCn1c2c(ccc1=O)CC(NS(C)(=O)=O)CC2 (configuration not stated),-3.49,13.3,-2.12,-9.48,-7.68,-1.63,-1.15,10.7,0,3.85,-4.29
O=C(COCc1ccccc1Cl)N1CCCC(n2cccn2)C1 (configuration not stated),-4.85,18.2,6.5,-7.66,-1.08,4,20.4,20.2,2.86,11.8,-9.25
Cc1ccc(C(=O)N2CCC3(CCN(C(=O)c4cccnc4)C3)CC2)o1,-2.08,13.5,6.42,-12.6,-3.62,14.3,13.8,-16.6,1.08,5.13,-2.81
CS(=O)(=O)Cc1cccc(C(=O)NCC2Cc3ccccc3O2)c1 (configuration not stated),-4.91,5.48,2.31,0.841,-2.74,5.46,17.9,-3.29,2.15,15,-4.73
CO[C@H]1CCN(S(=O)(=O)c2cn(C)cn2)[C@H]1Cc1cccnc1,-3.74,8,-3.32,-5.55,6.37,-49.6,7.86,-0.203,3.12,15,-9.19
CN(Cc1nnc2n1CCC2)C(=O)Cc1ccc2c(c1)OCCO2,-1.44,13.5,-8.06,-5.38,4.25,-5.21,13.7,10.6,4.43,18.5,-8.36
O=C(c1ccc[nH]1)N1CCCC2(CCN(c3ccsc3)C2=O)C1 (configuration not stated),-0.928,-2.6,11.3,3.88,-3.06,-5.81,1.57,4.99,-3.17,-3.85,-1.57
O=C(CCc1nccs1)N1CCN(c2ccc(Br)cn2)CC1,-7.37,7.79,14.3,-8.09,-1.27,-1.05,-4.12,31.4,2.86,7.06,-21.6
Cc1cccc(Cn2ccc(NS(C)(=O)=O)n2)c1,-6.41,7.79,-2.37,7.5,7.77,-40,9.65,0.107,6.45,11.1,-7.65
O=C(O)c1c[nH]c2cc(NS(=O)(=O)c3cccc(Cl)c3F)ccc12,-4.73,-10.4,-45.8,7.97,0.562,5.69,4.22,2.38,-11.7,-24.4,0.552
Cc1cc(N(C)Cc2cc(C)on2)n2nc(C)c(C)c2n1,1.74,4.17,-0.739,-6.39,-6.71,1.32,11.4,10.3,2.1,7.69,-5.04
